A selection: hits, their analogues and other compounds. The true share with any hit is near 7.3%.
Tau fluor counter: counter-screen for tau fibril formation inhibitors | tau K18 P301L Alexa594 fluorescence, heparin fibrillization | Potency, µM (highest dose often 57.7 µM), inactives show at the top dose activity change, negative = decrease | actives 0.93% (n = 280,000) | AID 1463; further: nearly all actives have a fitted effect of over 55% in size
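Human tau K18 P301L (15 uM unlabeled, 0.24 uM Alexa 594-labeled) in 100 mM sodium acetate pH 7 with 20 uM heparin, 6 hr at 37 C. ThT 30 uM added, 1 hr ambient; Alexa 594 FP and total fluorescence read at 555/632 nm.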
RORg inh: blocks mouse ROR gamma transcriptional activity | Potency, µM (doses to about 53.6 µM), without a hit: at the highest dose activity change, negative = inhibition, usual class: inhibitors | P51450 | actives 5.4% (n = 310,000) | Drosophila S2 Gal4-RORgamma UAS-luciferase reporter, 20 h | AID 2551; further: nearly all actives have a fitted effect of over 60% in size
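Luciferase reporter read in Schneider cells carrying Gal4-RORγ (mouse) and UAS-Photinus luciferase; cells given compound 1 h before 700 uM copper sulfate induction, then incubated 20 h at ambient temperature.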
Tau fibril ThT: inhibitors of human tau fibril formation, thioflavin T binding. recombinant tau K18 P301L, heparin-induced fibrillization, ThT fluorescence. actives 2.1% (n = 270,000). Potency, µM (highest dose often 57.4 µM), without a hit: top-dose activity, negative = inhibition, actives largely listed as inhibitors. P10636; further: nearly all actives have a fitted effect of over 55% in size
Target sequence (P10636 561-689 P618L limits assumed): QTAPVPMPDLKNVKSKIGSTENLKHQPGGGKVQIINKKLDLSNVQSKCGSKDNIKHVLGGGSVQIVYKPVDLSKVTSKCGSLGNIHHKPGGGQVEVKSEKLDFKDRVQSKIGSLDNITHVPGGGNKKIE
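Using a mix of unlabeled (15 uM) and Alexa 594-labeled (0.24 uM) tau K18 P301L, heparin-triggered fibrillization over 6 hr at 37 C was scored by ThT fluorescence.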
Tau fibril FP: blocks human tau fibril formation measured by polarization | actives 0.39% (n = 280,000) | P10636 | K18 P301L tau heparin fibrillization, Alexa594 FP, 6 h | Potency, µM (highest dose often 57.7 µM), without a hit: top-dose activity, negative = inhibition, hits mostly inhibitors; further: nearly all actives have a fitted effect of over 55% in size
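Quantitative HTS format: compounds meet 15 uM recombinant K18 P301L tau and Alexa 594-tau tracer in 100 mM sodium acetate pH 7; 20 uM heparin triggers fibrillization at 37 C over 6 hr; FP gives the signal.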
VP16 counter: counter-screen for ROR gamma inhibitors: Gal4-VP16 reporter; Drosophila S2 Gal4-VP16 UAS-luciferase, luminescence, 20 h; Potency, µM (doses to about 53.6 µM), for inactives: at the top dose activity, negative = inhibition, most hits filed as inhibitors; actives 3.5% (n = 310,000);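 further: Gal4-VP16 expression switched on by copper sulfate through the metallothionein promoter; nearly all actives have a fitted effect of over 50% in size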
Numbers without * were called inactive; ? = inconclusive; nt = not tested or not shown; [ ] = another dose, or the depositor's remark. The call rests on the fitted dose curve; in most records, active means well fitted curve in the direction sought with a large enough effect; inconclusive means small, poorly fitted or top-dose-only effect, or another doubt; inactive means no such curve, though single readings can be large; an effect the other way counts as inactive or inconclusive. On the % scale 0 is the no-effect control and ±100 the full control effect; potency means the concentration at half of the fitted maximal effect.

SMILES | Tau fluor counter | RORg inh | Tau fibril ThT | Tau fibril FP | VP16 counter
Cc1ccc(C(=O)/C=C2/NC(=O)CS2)cc1 | -8.5% | ? | -9.3% | -8.8% | ?
O=C(NC(=S)NCCc1ccccc1)C1CCCCC1 | -8.5% | 2.82µM* | -7.0% | 3.4% | 3.98µM*
COc1ccc(CN=C2NN=C(c3ccccc3)CS2)cc1 | -22.7% | 2µM* | ? | -2.1% | -2.2%
COc1cccc(CNC(=O)C2Cc3cc(S(=O)(=O)N4CCCCCC4)ccc3N2C(C)=O)c1 (configuration not stated) | -22.0% | nt | -13.8% | -5.5% | nt
COc1ccccc1NC(=O)c1oc2ccccc2c1NC(=O)C1CCCCC1 | -23.0% | nt | 2.9% | -17.3% | nt
CCOc1cc(-c2nc3ccccc3s2)ccc1O | 20µM*[quencher] | -5.1% | ? | 4.8% | 0.9%
Oc1c(Cl)cccc1C=Nc1cc(C(F)(F)F)ccc1N1CCCC1 | ? | 11.2µM* | ? | 1.6% | ?
CCCN(CCC)CCCNC(=O)Cn1ncc2c3ccccc3n(Cc3ccccc3F)c2c1=O | -13.5% | nt | -3.8% | 3.7% | nt
CC(C)NC(=S)NC(=O)/C=C/c1ccc(F)cc1 | -1.2% | 1.78µM* | -5.2% | 8.0% | 7.08µM*
Oc1cccc2ccc(/C=C/c3ccccc3Br)nc12 | nt | 3.98µM* | nt | nt | 3.16µM*
COc1cc(/C=N/Nc2ncc(C(F)(F)F)cc2Cl)cc(OC)c1OC | -21.5% | ? | ? | 6.0% | 20µM*
CS(=O)(=O)Nc1ccccc1C(=O)OCc1cc(=O)n2nc(C3CCCCC3)sc2n1 | -1.2% | nt | -17.4% | 10.0% | nt
CCc1c(C(C)S(=O)(=O)c2ccc(C)cc2)[nH]c(=O)n1-c1ccc(C)cc1 (configuration not stated) | -15.1% | ? | ? | -2.9% | 6.3%
Cc1ccc(NC(=O)CN2C(=O)C(c3ccc(F)cc3)=NC2(C)C)c(C)c1 | -0.4% | nt | 4.6% | 0.1% | nt
CCN(C(=O)CSc1cc(-c2ccccc2)c2ccc(OC)cc2n1)C1CCS(=O)(=O)C1 (configuration not stated) | -15.8% | 28.8% | ? | -3.4% | -23.5%
Cc1ccc(S(=O)(=O)/N=C(\N)Nc2nc(C)c3cc(C)c(C)cc3n2)cc1 | 6.0% | -27.4% | 2.5% | -6.0% | 4.5%
COc1ccc(C(=O)/C=C/c2ccc(O)cc2)c(O)c1CC=C(C)C | 15.8µM*[quencher] | 3.98µM* | 25.1µM* | ? | 7.94µM*
COc1ccc(/C=C2\SC(=NCc3ccccc3)NC2=O)cc1 | 1.4% | 42.9% | 4.2% | 2.0% | -7.0%
COC(=O)c1ccc(C(=O)NC(=S)Nc2nc3c(s2)CCCC3)cc1 | -26.4% | 2.24µM* | ? | 3.5% | 7.08µM*
O=C1c2ccccc2C(=O)c2c(O)c(O)cc(O)c21 | 14.1µM*[quencher] | -38.2% | 5.01µM* | ? | -19.4%
Cc1cc(OCC(=O)N[C@@H](Cc2ccccc2)c2nc3ccccc3[nH]2)ccc1Cl | -22.8% | 20µM* | -9.1% | -14.3% | ?
Cc1cc(C)c(C(=O)CSC2=NC(N)=C(C#N)C3(CCCCC3)C2C(N)=O)cc1C (configuration not stated) | ? | 9.5% | 28.2µM* | ? | -4.0%
Cc1ccc(C(=O)NC(=S)NNC(=O)COc2ccc([N+](=O)[O-])cc2)cc1 | nt | 11.2µM* | nt | nt | 11.2µM*
COc1cccc(C(=O)/C=C/Nc2ccc(NC(C)=O)cc2)c1 | -26.8% | ? | ? | 7.8% | 5.2%
COc1ccc(NC(=O)/C=C/c2cc(Br)ccc2OC)cc1 | -29.3% | ? | ? | 6.1% | -2.9%
O=C(COC(=O)Cn1cnc2ccccc21)Nc1cc2c(cc1Cl)C(=O)c1ccccc1C2=O | ? | 2.82µM* | ? | 3.5% | ?
Cc1ccc(N(CC(=O)NC2CCCC2)C(=O)CNC(=O)c2cccs2)c(C)c1 | nt | -13.0% | nt | nt | -9.6%
COc1ccc(/C=N/n2c(-c3ccc(C)cc3)n[nH]c2=S)cc1OC | -15.0% | 3.16µM* | 1.9% | -6.9% | -12.2%
COc1ccc(-c2[nH]ncc2Oc2ccccc2OC)c(O)c1 | 25.1µM*[quencher] | 11.2µM* | -11.3% | 14.0% | ?
